Compounds without any hit were thinned out: in the full panel of roughly 83,000, 20% have a hit.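 Assay: single dose, 48 h. Readout: percent growth (0 = no net growth; negative = cell death). Active: <10.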 The source made the active and inactive calls.
How the values were obtained:
Assay in all cases: NCI-60 one-dose screen, 48 h (100 = growth as untreated, 0 = no growth, -100 = all killed)
Settings in all cases: 10 µM unless noted
NCI-H23 lung = test system: NCI-H23 lung
NCI-H226 lung = test system: NCI-H226 lung
NCI-H322M lung = test system: NCI-H322M lung
HOP-62 NSCLC = test system: HOP-62 NSCLC
NCI-H460 lung = test system: NCI-H460 lung
HOP-92 NSCLC = test system: HOP-92 NSCLC
NCI-H522 lung = test system: NCI-H522 lung
A549/ATCC NSCLC = test system: A549/ATCC NSCLC
786-0 renal = test system: 786-0 renal
COLO 205 colon = test system: COLO 205 colon

Measured: growth

CNC(=O)c1cc(Oc2ccc(NC(=O)Nc3ccc(Cl)c(C(F)(F)F)c3)c(F)c2)ccn1
active: NCI-H23 lung -25.8% | NCI-H226 lung -16.8% | NCI-H322M lung -13.4% | HOP-62 NSCLC -48.1% | NCI-H460 lung -35.4% | HOP-92 NSCLC -20.1% | NCI-H522 lung -69.3% | A549/ATCC NSCLC -2.14% | 786-0 renal 3.58% | COLO 205 colon -59%

S=C(NCc1ccc2c(c1)OCO2)N1CCN(c2ncnc3c2oc2ccccc23)CC1
inactive: NCI-H23 lung 44.1% | NCI-H226 lung 28.7% | NCI-H322M lung 35.3% | HOP-62 NSCLC 30.7% | NCI-H460 lung 31.8% | HOP-92 NSCLC 38.1% | NCI-H522 lung 22.6% | A549/ATCC NSCLC 25.6% | 786-0 renal 47.5%
active: COLO 205 colon 4.16%

CCOc1cccc(/C=N/NC(=O)c2ccccc2Nc2ccnc(C(F)(F)F)c2)c1O
inactive: NCI-H23 lung 21.6% | NCI-H322M lung 22.2% | HOP-92 NSCLC 25.2% | NCI-H522 lung 16.6% | A549/ATCC NSCLC 15%
active: NCI-H226 lung -15.2% | HOP-62 NSCLC -7.4% | NCI-H460 lung -8.7% | 786-0 renal 3.64% | COLO 205 colon 9.3%

Cc1nc2cc(-c3nn(C(C)C)c4ncnc(N)c34)ccc2o1
active: NCI-H23 lung -0.166% | NCI-H226 lung -20.5% | NCI-H322M lung -23.2% | HOP-62 NSCLC -36.3% | NCI-H460 lung 3.28% | HOP-92 NSCLC -40.4% | NCI-H522 lung -11.5% | A549/ATCC NSCLC -29.2% | 786-0 renal -29.5% | COLO 205 colon -24.9%

CC[C@@H]1C(=O)N(C)c2cnc(Nc3ccc(C(=O)NC4CCN(C)CC4)cc3OC)nc2N1C1CCCC1
inactive: NCI-H226 lung 52.6% | NCI-H322M lung 24.9%
active: NCI-H23 lung 8.04% | HOP-62 NSCLC -20.1% | NCI-H460 lung 8.51% | HOP-92 NSCLC 7.59% | NCI-H522 lung -14.4% | A549/ATCC NSCLC 3.29% | 786-0 renal 8.26% | COLO 205 colon -54%

O=C(CNc1nnc(-c2ccc(Cl)cc2)o1)Nc1ccc(-c2nc3ccccc3s2)cc1
inactive: NCI-H23 lung 88.7% | NCI-H226 lung 82.9% | NCI-H322M lung 95.1% | HOP-62 NSCLC 107% | NCI-H460 lung 99.7% | HOP-92 NSCLC 87.9% | NCI-H522 lung 77.1% | A549/ATCC NSCLC 95.8% | 786-0 renal 101% | COLO 205 colon 104%

CC(C)[C@@H]1CC[C@@H]2[C@@H]1[C@H](OC(=O)/C=C/c1ccccc1)[C@]1(C(C)C)C[C@@H](OC(=O)CO)[C@@]2(C)O1
inactive: NCI-H23 lung 83.1% | NCI-H226 lung 63.2% | NCI-H322M lung 105% | HOP-62 NSCLC 87.4% | NCI-H460 lung 89.3% | HOP-92 NSCLC 68.6% | NCI-H522 lung 65.9% | A549/ATCC NSCLC 71.4% | 786-0 renal 78.1% | COLO 205 colon 84.6%

CC/C(=C(/c1ccc(Cl)cc1)c1ccc(OCCN2CCCCC2)cc1)c1ccc(Cl)cc1
inactive: NCI-H23 lung 61.9% | NCI-H226 lung 84.5% | NCI-H322M lung 93.1% | HOP-62 NSCLC 86.8% | NCI-H460 lung 79.7% | HOP-92 NSCLC 85.2% | NCI-H522 lung 65.3% | A549/ATCC NSCLC 73% | 786-0 renal 76.7% | COLO 205 colon 70.4%

Clc1ccc2c(NCCCNCc3ccc4c(c3)OCO4)ccnc2c1
active: COLO 205 colon -56.6%
inactive: NCI-H23 lung 72.7% | NCI-H226 lung 80.1% | NCI-H322M lung 71.8% | HOP-62 NSCLC 42.7% | NCI-H460 lung 60.5% | HOP-92 NSCLC 47.4% | NCI-H522 lung 20.1% | A549/ATCC NSCLC 51.2% | 786-0 renal 66.8%

C[C@@H](Oc1cc(-n2cnc3ccc(CN4CCN(C)CC4)cc32)sc1C(N)=O)c1ccccc1C(F)(F)F
inactive: NCI-H23 lung 32.9% | NCI-H226 lung 69.3% | NCI-H322M lung 63.8% | HOP-92 NSCLC 21.7%
active: HOP-62 NSCLC 4.73% | NCI-H460 lung 8.47% | NCI-H522 lung -13.5% | A549/ATCC NSCLC 0.209% | 786-0 renal 6.39% | COLO 205 colon -17.1%

CCc1nc(C(N)=O)c(Nc2ccc(N3CCC(N4CCN(C)CC4)CC3)c(OC)c2)nc1NC1CCOCC1
active: HOP-92 NSCLC -25.2% | NCI-H522 lung 1.52% | COLO 205 colon -46.5%
inactive: NCI-H23 lung 32.5% | NCI-H226 lung 38.2% | NCI-H322M lung 43.3% | HOP-62 NSCLC 16.9% | NCI-H460 lung 17.2% | A549/ATCC NSCLC 12.4% | 786-0 renal 10.2%

C[C@@H](Nc1cc(F)cc(F)c1)c1cc(C(=O)N(C)C)cc2c(=O)cc(N3CCOCC3)oc12
inactive: NCI-H23 lung 76.6% | NCI-H226 lung 83.7% | NCI-H322M lung 31.5% | HOP-62 NSCLC 59.3% | NCI-H460 lung 43.1% | HOP-92 NSCLC 27.3% | NCI-H522 lung 59.7% | A549/ATCC NSCLC 34.9% | 786-0 renal 12.7% | COLO 205 colon 46.6%

C[C@@H](Oc1cc(-c2cnn(C3CCNCC3)c2)cnc1N)c1c(Cl)ccc(F)c1Cl
active: NCI-H23 lung -10.4% | NCI-H226 lung -11.6% | HOP-62 NSCLC -34.8% | NCI-H460 lung -64.4% | HOP-92 NSCLC -51.9% | NCI-H522 lung -74.8% | A549/ATCC NSCLC -40.9% | 786-0 renal -74.7% | COLO 205 colon -78.5%
inactive: NCI-H322M lung 15.2%

CCc1nc2cc(/C=C/C(=O)NO)ccc2c(=O)n1CCc1ccc(OC)cc1
inactive: NCI-H23 lung 24.5% | NCI-H226 lung 50% | NCI-H322M lung 29.9% | HOP-62 NSCLC 16.6% | NCI-H460 lung 13% | HOP-92 NSCLC 22.5% | NCI-H522 lung 15.2% | A549/ATCC NSCLC 24.1% | 786-0 renal 21%
active: COLO 205 colon -2.84%

N#Cc1c(NC(=O)c2ccco2)[n+]([O-])c2cc(F)c(F)cc2[n+]1[O-]
active: HOP-92 NSCLC -4.85%
inactive: NCI-H23 lung 82.7% | NCI-H226 lung 103% | NCI-H322M lung 103% | HOP-62 NSCLC 120% | NCI-H460 lung 106% | NCI-H522 lung 59.2% | A549/ATCC NSCLC 97.1% | 786-0 renal 98.5% | COLO 205 colon 98.3%

O=[N+]([O-])c1cc(Br)cc2c1[nH]c1ccc(Br)cc12
inactive: NCI-H23 lung 58% | NCI-H226 lung 53.9% | NCI-H322M lung 58% | HOP-62 NSCLC 39.2% | NCI-H460 lung 73.5% | HOP-92 NSCLC 44.2% | NCI-H522 lung 63.5% | A549/ATCC NSCLC 52.3% | 786-0 renal 44.3% | COLO 205 colon 52.1%

COc1ccc(C2CC(=O)c3c(O)c(OC)c(OC)c(OC)c3O2)c(O)c1 (stereo not given)
inactive: NCI-H23 lung 27.5% | NCI-H226 lung 66.8% | NCI-H322M lung 51.4% | HOP-62 NSCLC 64.9% | HOP-92 NSCLC 77.9% | NCI-H522 lung 12% | A549/ATCC NSCLC 28.1% | 786-0 renal 47.2% | COLO 205 colon 57.3%
active: NCI-H460 lung 9.27%

O=C(c1c(F)ccc(NS(=O)(=O)N2CC[C@@H](F)C2)c1F)c1c[nH]c2ncc(-c3cnc(C4CC4)nc3)cc12
active: COLO 205 colon 0.255%
inactive: NCI-H23 lung 58.6% | NCI-H226 lung 62.3% | NCI-H322M lung 21.6% | HOP-62 NSCLC 37.7% | NCI-H460 lung 37.3% | HOP-92 NSCLC 35.7% | NCI-H522 lung 32.5% | A549/ATCC NSCLC 33.8% | 786-0 renal 39.8%

C=CC(=O)N1CCC[C@H](n2c(=O)n(-c3ccc(Oc4ccccc4)cc3)c3c(N)ncnc32)C1
inactive: NCI-H23 lung 92.7% | NCI-H226 lung 79.1% | NCI-H322M lung 19.3% | HOP-62 NSCLC 82.8% | NCI-H460 lung 96.2% | HOP-92 NSCLC 85.7% | NCI-H522 lung 11.3% | A549/ATCC NSCLC 58.3% | 786-0 renal 85.3% | COLO 205 colon 93.1%

COc1cc(N2CCC(N3CCN(C)CC3)CC2)ccc1Nc1ncnc(Nc2ccccc2S(=O)(=O)C(C)C)n1
inactive: NCI-H23 lung 102% | NCI-H226 lung 109% | NCI-H322M lung 109% | HOP-62 NSCLC 86.7% | NCI-H460 lung 102% | HOP-92 NSCLC 105% | NCI-H522 lung 80.5% | A549/ATCC NSCLC 104% | 786-0 renal 99.7% | COLO 205 colon 99%

COC(=O)[C@@H](C)CNS(=O)(=O)N(c1cc(C(F)(F)F)cc(C(F)(F)F)c1)C1CCN(Cc2ccc(F)cc2)CC1
inactive: NCI-H23 lung 66.8% | NCI-H226 lung 70.1% | NCI-H322M lung 79% | HOP-62 NSCLC 79% | NCI-H460 lung 62.3% | HOP-92 NSCLC 47.8% | NCI-H522 lung 56.1% | A549/ATCC NSCLC 54% | 786-0 renal 59.7%
active: COLO 205 colon -43.2%

Nc1c(C(=O)c2ccccc2)sc2nc(-c3cccs3)cc(-c3cccs3)c12
inactive: NCI-H23 lung 67% | NCI-H226 lung 80.6% | NCI-H322M lung 80.8% | HOP-62 NSCLC 59.6% | NCI-H460 lung 14.2% | HOP-92 NSCLC 69.2% | A549/ATCC NSCLC 36.2% | 786-0 renal 47.6% | COLO 205 colon 35.9%
active: NCI-H522 lung -20.7%

Cc1cc(Nc2cc(N3CCN(C)CC3)nc(/C=C/c3ccccc3)n2)n[nH]1
inactive: NCI-H23 lung 22.3% | NCI-H226 lung 17.7% | NCI-H322M lung 29.5%
active: HOP-62 NSCLC -19.7% | NCI-H460 lung 5.31% | HOP-92 NSCLC -60.5% | NCI-H522 lung -12.4% | A549/ATCC NSCLC -25% | 786-0 renal -94.3% | COLO 205 colon -63.2%

Cc1ccc(-[n+]2c3cc(N)c(C)cc3nc3cc(C)c(Nc4ccccc4)cc32)cc1
active: NCI-H23 lung -74.4% | NCI-H226 lung -67% | NCI-H322M lung -53.1% | HOP-62 NSCLC -64.9% | NCI-H460 lung -48.2% | HOP-92 NSCLC -60.5% | NCI-H522 lung -48.8% | A549/ATCC NSCLC -18.9% | 786-0 renal -93% | COLO 205 colon -94.9%

CN[C@@H]1C[C@H]2O[C@@](C)([C@@H]1OC)n1c3ccccc3c3c4c(c5c6ccccc6n2c5c31)C(=O)N[C@H]4O
active: NCI-H23 lung -48.8% | NCI-H226 lung -47.1% | NCI-H322M lung -25.8% | HOP-62 NSCLC -60.8% | NCI-H460 lung -63.7% | HOP-92 NSCLC -9.92% | NCI-H522 lung -37.2% | A549/ATCC NSCLC -36.8% | 786-0 renal -87.5% | COLO 205 colon -80.8%

CCN(CC)c1cc2oc3cc(N)cc(=N)c-3nc2cc1C
inactive: NCI-H23 lung 13.9% | NCI-H226 lung 84.9% | NCI-H322M lung 91.7% | HOP-62 NSCLC 65.3% | NCI-H460 lung 74.6% | HOP-92 NSCLC 82.1% | NCI-H522 lung 43.4% | A549/ATCC NSCLC 26.1% | 786-0 renal 62.6% | COLO 205 colon 20.8%
